# According to PubChem BioAssay (Tox21):
# Values joined by “and” are separate entries in the source; they are usually repeats but may differ in a detail not shown here. Identical values can stand only once. Results filed as inconclusive are left out. A call without a number means that no potency is given here. More than one record can exist for a structure, and the calls need not agree. Active and inactive are the calls of the source. Unless noted, calls follow the shape of the dose curve; as a rule, active = well fitted curve in the direction sought with a large enough effect in the repeat runs; inconclusive = weak or mixed curves; inactive = no such curve, though single readings can be large; an effect the other way counts as inactive or inconclusive.
# Assays:
# [1] = qHTS assay to identify small molecule antagonists of the estrogen receptor alpha (ER-alpha) signaling pathway using the BG1 cell line in the presence of 0.1 nM 17-beta-estradiol - cell viability counter screen (AID 1259241); also: nearly all actives have a fitted effect of over 40% in size; also: potency is read from the fitted curve at half-maximal effect
# Procedure, shortened: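 VM7Luc4E2 cells (endogenous full-length ER-alpha, 4xERE-luciferase), cultured 5 days in charcoal-stripped serum, exposed to compounds with 0.1 nM 17beta-estradiol (final) for 22 hr at 37C. Viability read in same wells as live-cell protease fluorescence after 30 min.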
# [2] = qHTS assay to identify small molecule antagonists of the androgen receptor (AR) signaling pathway using the MDA cell line in the presence of 0.5 nM R1881 - cell viability counter screen (AID 1259242); also: nearly all actives have a fitted effect of over 45% in size; also: potency is read from the fitted curve at half-maximal effect
# Procedure, shortened: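 Viability of MDA-kb2 cells was multiplexed with the luciferase AR readout; after 16 hr with compounds and R1881 at 0.5 nM final, CellTiter-Fluor fluorescence was recorded.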
# [3] = molecular target: Androgen receptor (Homo sapiens) (UniProt P10275); experiment: qHTS assay to identify small molecule antagonists of the androgen receptor (AR) signaling pathway using the MDA cell line in the presence of 0.5 nM R1881 (AID 1259243); also: nearly all actives have a fitted effect of over 50% in size; also: potency is read from the fitted curve at half-maximal effect
# Chain of Androgen receptor (Homo sapiens) (P10275 whole entry, looked up): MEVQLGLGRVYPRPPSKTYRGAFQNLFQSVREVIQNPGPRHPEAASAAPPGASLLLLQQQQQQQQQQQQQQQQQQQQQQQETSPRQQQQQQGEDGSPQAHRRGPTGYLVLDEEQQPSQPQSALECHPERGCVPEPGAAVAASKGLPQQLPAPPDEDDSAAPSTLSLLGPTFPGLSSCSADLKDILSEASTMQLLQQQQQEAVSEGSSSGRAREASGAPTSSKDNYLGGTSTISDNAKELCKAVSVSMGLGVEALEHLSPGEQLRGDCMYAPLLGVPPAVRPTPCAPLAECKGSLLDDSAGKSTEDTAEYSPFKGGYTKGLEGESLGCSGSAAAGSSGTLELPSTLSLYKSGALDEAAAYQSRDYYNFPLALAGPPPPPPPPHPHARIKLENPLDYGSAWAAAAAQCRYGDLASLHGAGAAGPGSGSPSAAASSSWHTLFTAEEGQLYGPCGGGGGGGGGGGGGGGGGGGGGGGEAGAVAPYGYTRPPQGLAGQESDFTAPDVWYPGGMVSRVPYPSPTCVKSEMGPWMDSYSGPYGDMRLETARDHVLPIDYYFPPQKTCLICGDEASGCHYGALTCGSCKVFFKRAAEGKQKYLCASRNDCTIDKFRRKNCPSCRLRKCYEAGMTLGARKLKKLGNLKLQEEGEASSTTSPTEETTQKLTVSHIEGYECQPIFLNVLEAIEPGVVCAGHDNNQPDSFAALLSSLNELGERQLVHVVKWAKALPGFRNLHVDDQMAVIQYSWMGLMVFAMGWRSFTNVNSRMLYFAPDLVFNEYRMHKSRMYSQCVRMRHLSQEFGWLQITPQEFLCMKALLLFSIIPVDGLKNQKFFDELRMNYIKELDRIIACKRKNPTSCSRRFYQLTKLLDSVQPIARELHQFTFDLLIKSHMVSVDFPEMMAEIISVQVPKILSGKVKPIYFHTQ
# Procedure, shortened: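 Reporter cells cultured without CO2 receive test chemicals, then 0.5 nM R1881 final; after 16 hr at 37C, ONE-Glo is added and light output recorded.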
# [4] = qHTS assay to identify small molecule HDAC inhibitors (AID 1259364); also: potency is read from the fitted curve at half-maximal effect;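 also: wild-type HCT-116 cells with endogenous class I/II HDAC activity; nearly all actives have a fitted effect of over 45% in size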
# Procedure, shortened: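 Read-out: luminescence of HDAC-Glo I/II reagent, 30 min RT, reflecting class I/II deacetylase activity in whole HCT-116 cells pre-exposed 2 h to DMSO-dissolved compounds.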
# [5] = qHTS assay to identify small molecule HDAC inhibitors - cell viability counter screen (AID 1259365); also: nearly all actives have a fitted effect of over 50% in size; also: potency is read from the fitted curve at half-maximal effect
# Procedure, shortened: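 Wild-type HCT-116 cells, 1,500/well, cultured overnight, then compound-treated 2 h at 37 C. Viability measured as ATP luminescence with CellTiter-Glo after 30 min at room temperature.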
# [6] = qHTS assay to identify small molecule agonists of the sonic hedgehog signaling (Shh) pathway - cell viability counter screen (AID 1259366); also: nearly all actives have a fitted effect of over 50% in size; also: potency is read from the fitted curve at half-maximal effect
# Procedure, shortened: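 NIH/3T3-derived Gli1-Luc reporter cells, 2,000 per well, received compound after 4 h and were treated about 23 h at 37C. Viability measured in the same wells by CellTiter-Fluor fluorescence after 1 h.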
# [7] = qHTS assay to identify small molecule antagonists of the sonic hedgehog signaling (Shh) pathway - cell viability counter screen (AID 1259367); also: nearly all actives have a fitted effect of over 55% in size; also: potency is read from the fitted curve at half-maximal effect
# Procedure, shortened: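 Cells: 3T3 Gli1-Luc, 2,000/well, 4 hr pre-incubation. Compounds in DMSO, then conditioned medium. Incubation 24 hr, 37C, 5% CO2. CellTiter-Fluor at 23 hr, 1 hr, fluorescence.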
# [8] = qHTS assay to identify small molecule agonists of the sonic hedgehog signaling (Shh) pathway (AID 1259368; calls by dose curve;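 also: NIH/3T3-derived 3T3Gli1-Luc cells carrying a stable Gli1-driven firefly luciferase reporter; series mostly up to about 92 µM; nearly all actives have a fitted effect of over 15% in size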)
# Procedure, shortened: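 A Gli1 transcriptional response element controlled firefly luciferase in 3T3Gli1-Luc cells. Compounds and a positive control were added 4 hr after plating, and cells were incubated a further 24 hr at 37 C before luminescence detection.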
# [9] = molecular target: Estrogen receptor (Homo sapiens) (UniProt P03372); experiment: qHTS assay to identify small molecule antagonists of the estrogen receptor alpha (ER-alpha) signaling pathway using the BG1 cell line in the presence of 0.1 nM 17-beta-estradiol (AID 1259244); also: nearly all actives have a fitted effect of over 50% in size; also: potency is read from the fitted curve at half-maximal effect
# Chain of Estrogen receptor (Homo sapiens) (P03372 whole entry, looked up): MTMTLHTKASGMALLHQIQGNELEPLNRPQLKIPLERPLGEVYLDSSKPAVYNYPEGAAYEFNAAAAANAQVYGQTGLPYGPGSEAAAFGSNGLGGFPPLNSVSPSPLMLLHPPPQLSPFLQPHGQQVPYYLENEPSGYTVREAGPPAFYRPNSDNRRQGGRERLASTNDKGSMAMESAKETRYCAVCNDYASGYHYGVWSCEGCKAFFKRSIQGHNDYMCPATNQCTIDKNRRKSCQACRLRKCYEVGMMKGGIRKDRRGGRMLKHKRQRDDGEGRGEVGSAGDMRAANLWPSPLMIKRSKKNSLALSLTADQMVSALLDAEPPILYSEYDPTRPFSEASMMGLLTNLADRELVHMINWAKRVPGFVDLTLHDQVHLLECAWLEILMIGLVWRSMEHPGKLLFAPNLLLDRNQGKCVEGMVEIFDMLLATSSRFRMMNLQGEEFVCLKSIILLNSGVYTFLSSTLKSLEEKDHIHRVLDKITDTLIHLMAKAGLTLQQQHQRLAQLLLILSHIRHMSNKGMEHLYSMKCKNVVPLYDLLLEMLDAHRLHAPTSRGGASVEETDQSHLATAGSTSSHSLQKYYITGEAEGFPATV
# Procedure, shortened: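 Estradiol at 0.1 nM (final) stimulates the endogenous ER-alpha of VM7Luc4E2 cells carrying an ERE-driven luciferase; compounds are co-incubated 22 h at 37C and luciferase output quantified by luminescence.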
# [10] = qHTS assay to identify small molecule phospholipidosis (PLD) inducers (AID 1259344; active = well fitted curve in the direction sought with a large enough effect; an effect the other way counts as inactive or inconclusive)
# Procedure, shortened: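 Phospholipidosis is scored by imaging LipidTOX-stained pits in HepG2 cells exposed to compound for 24 h at 37 C; pit counts and integrated intensities per well and per cell serve as outputs.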
Compound,Potency [1],Potency [2],Potency [3],Potency [4],Potency [5],Potency [6],Potency [7],Potency [8],Potency [9],Potency [10],PLD induction [10]
CC(=O)Nc1ccc(C(=O)CCl)cc1,inactive,inactive and 54.5 µM (active),inactive and 54.5 µM (active),inactive,inactive,21.7 µM (active),inactive,inactive,–,–,–
CCOc1ccccc1C(N)=O,inactive,inactive,inactive,–,inactive,inactive,inactive,inactive,inactive,inactive,–
OCC(CO)N[C@H]1C[C@](O)(CO)[C@@H](O)[C@H](O)[C@H]1O,inactive,inactive,inactive,inactive,inactive,inactive,inactive,inactive,inactive,inactive,–
CC(=O)N[C@@H](CS)C(=O)O,inactive,inactive,–,inactive,inactive,inactive,inactive,inactive,inactive,inactive,–
CCCC(=O)c1ccccc1,inactive,inactive,inactive,inactive,inactive,inactive,inactive,inactive,–,–,–
Nc1nc(=S)c2[nH]cnc2[nH]1,inactive,inactive,inactive,inactive,inactive,inactive,inactive,inactive,inactive,inactive,–
Nc1cc(Cl)c(-c2cc(Cl)c(N)cc2Cl)cc1Cl,inactive,inactive,4.32 µM (active) and 2.17 µM (active),inactive,inactive,–,54.4 µM (active) and 38.6 µM (active),inactive,24.3 µM (active) and 34.4 µM (active),–,–
CC(C)CCOCc1ccccc1,inactive,inactive,inactive,inactive,inactive,inactive,inactive,inactive,inactive,–,–
CCC(C)(C)C(=O)O[C@H]1C[C@@H](C)C=C2C=C[C@H](C)[C@H](CC[C@@H]3C[C@@H](O)CC(=O)O3)[C@H]21,inactive,inactive,–,inactive,inactive,inactive,inactive,inactive,inactive,inactive,–
C#CC(C)(CC)OC(=O)c1ccccc1C(=O)O (stereo not drawn),inactive,inactive,inactive,–,inactive,inactive,inactive,inactive,inactive,–,–
CCc1ccc(C(c2ccc(CC)cc2)C(Cl)Cl)cc1,inactive,inactive,49.3 µM (active),inactive,inactive,inactive,inactive,inactive,inactive,–,–
NCCO,inactive,inactive,–,inactive,inactive,inactive,inactive and 43.3 µM (active),inactive,inactive,inactive,–
CCCCCCCCCCCCCC[P+](CCCC)(CCCC)CCCC,60.8 µM (active) and 30.6 µM (active),27.1 µM (active) and 21.7 µM (active),1.08 µM (active) and 1.72 µM (active),–,68.2 µM (active) and 68.6 µM (active),27.1 µM (active),30.5 µM (active) and 30.6 µM (active),inactive,2.71 µM (active) and 4.33 µM (active),–,–
Cc1ccc(-c2cc(C(F)(F)F)nn2-c2ccc(S(N)(=O)=O)cc2)cc1,inactive,inactive,54.3 µM (active) and 68.6 µM (active),–,inactive,60.9 µM (active) and 61.1 µM (active) and inactive,54.3 µM (active) and 61.1 µM (active) and inactive,inactive,inactive,inactive,–
COc1cc(C(=S)N2CCOCC2)ccc1O,inactive,inactive,inactive,inactive,–,inactive,inactive,inactive,inactive,inactive,–
BrC1CCC(Br)C(Br)CCC(Br)C(Br)CCC1Br (stereo not drawn),inactive,inactive,inactive,–,–,inactive,inactive,inactive,inactive,–,–
CCN1CCCC1CNC(=O)c1cc(S(=O)(=O)CC)c(N)cc1OC (stereo not drawn),inactive,inactive,–,–,–,inactive,inactive,inactive,inactive,–,-3.27% [at 7.66 µM] (inactive)
NC(=Nc1ccccc1)Nc1ccccc1,inactive,inactive,–,686 nM (active) and inactive,–,inactive,inactive,inactive,10.9 µM (active),inactive,–
c1ccc2c(c1)-c1cccc3c1c-2cc1ccccc13,inactive,inactive,–,inactive,inactive,inactive,inactive,inactive,inactive,–,–
CC(=O)OCCOCCOCCOC(C)=O,inactive,inactive,–,inactive,inactive,inactive,inactive,inactive,inactive,–,–
[Cl][In]([Cl])[Cl],inactive,inactive,–,inactive,inactive,–,inactive,inactive,inactive,inactive,–
